This passage reports outcome results from PubChem BioAssay AID720690 (Broad Institute, 2013).

Results with a measured potency or affinity are listed apart. The source made the active and inactive calls.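 How the source made its calls: active means every repeat run showing a signal drop whose fitted half-maximal concentration is at most twice the top tested concentration; inconclusive means repeat runs disagree, or flat partial drop, or poor fit; inactive means the rest.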

The nature of this test: HEK293T cytotoxicity, dose response, cytotoxicity control for miR-122 modulator project, cell-based, activator set, cherry-pick (AID 720690). The settings on record: HEK293T viability, CellTiter-Glo luminescence, 48 h; series mostly up to 26 µM. In general terms: ATP-based viability assays read luminescence as a measure of living cells.
On to `CCCNC(=O)N1[C@H](CO)[C@H](c2ccc(-c3ccccc3)cc2)[C@@H]1CNC(C)=O`, for which the result was inactive. As for `CCC(=O)N1[C@H](CO)[C@H](c2ccccc2)[C@H]1CNC(=O)CN1CCOCC1`, the outcome was inactive. For `O=C(Nc1ccc(Cl)c(C(F)(F)F)c1)c1ccco1` the value was “inactive”; for `CO[C@@H]1CN(C)C(=O)c2ccc(NS(=O)(=O)c3cccc(F)c3)cc2OC[C@@H](C)NC[C@H]1C`, “inactive”; for `CC(C)C#Cc1ccc2c(c1)O[C@H](CN(C)C(=O)c1ccncc1)[C@H](C)CN([C@@H](C)CO)S2(=O)=O`, “inactive”.

With `CCNC(=O)C[C@H]1CC[C@H]2[C@@H](COc3ccc(NC(=O)c4ccccc4)cc3C(=O)N2C)O1`, the compound was called inactive. With `O=C(c1cccnc1)N1C[C@H]2[C@@H](c3ccccc31)[C@H](CO)N2C(=O)C1CCCC1`, the compound was classed as inactive. With `COCCN(C[C@H]1[C@H](c2ccccc2)[C@@H](CO)N1C(=O)C1CCC1)C(C)=O`, the result was inactive.

Consider `C/C=C/c1ccc([C@@H]2[C@@H](CN(C(=O)COC)C(C)C)N(C(C)=O)[C@H]2CO)cc1`, for which the result was inactive. For `CCCNC(=O)Nc1ccc2c(c1)C(=O)N(C)[C@H]1CC[C@H](CC(=O)NC3CCC3)O[C@H]1CO2` the value was “inactive”. In the case of `COCC(=O)N(C)C[C@H]1[C@H](c2ccccc2)[C@@H](CO)N1C(=O)NC(C)C`, the result was inactive. As to `C[C@H](CO)N1C[C@H](C)[C@H](CN(C)C(=O)Nc2ccc3c(c2)OCO3)Oc2ncc(-c3cccc(C(F)(F)F)c3)cc2C1=O`, the call was inactive.

As for `CC(=O)Nc1ccc2c(c1)C(=O)N(C)[C@@H]1CC[C@H](CC(=O)NCCCN3CCOCC3)O[C@@H]1CO2`, the compound was called inactive. Next, `C[C@H](CO)N1C[C@H](C)[C@H](CN(C)C(=O)NC2CCCCC2)Oc2ncc(-c3cccc(C(F)(F)F)c3)cc2C1=O`: “inactive”; `COc1ccc(C#Cc2ccc([C@@H]3[C@@H](CO)N4CCCCN(C(=O)Nc5ccccc5)C[C@H]34)cc2)cc1`: “inactive”; `CC(C)C(=O)Nc1ccc2c(c1)C(=O)N(C)[C@@H]1CC[C@H](CC(=O)NCc3cccc(F)c3)O[C@H]1CO2`: “inactive”. As to `COc1ccc(NC(=O)Cn2nnc(C(=O)NCc3ccccc3OC)c2N)cc1Cl`, the result was inactive. For the compound `CO[C@@H]1CN(C)C(=O)c2cc(NC(=O)Nc3ccc(Cl)c(Cl)c3)ccc2OC[C@H](C)NC[C@H]1C`, the compound was classed as inactive.

Turning to `COCC(=O)N1[C@H](CO)[C@H]2c3ccccc3N(C(=O)c3ccccc3F)C[C@H]21`, the call was inactive. With `C[C@H](CO)N1C[C@H](C)[C@@H](CN(C)Cc2ccc(Oc3ccccc3)cc2)Oc2ncc(-c3cncnc3)cc2C1=O`, the result was inactive. For `c1ccc(-c2nnc3n2CCCC3)cc1` the value was “inactive”; for `C/C=C/c1ccc([C@@H]2[C@@H](CO)N[C@@H]2CN(C(=O)C2CCC2)C(C)C)cc1`, “inactive”; for `O=C(Nc1ccc(F)cc1)N1C[C@@H]2[C@H](c3ccccc31)[C@H](CO)N2C(=O)Cc1ccccc1`, “inactive”. On to `CC(C)C(=O)Nc1ccc2c(c1)C(=O)N(C)[C@@H]1CC[C@@H](CC(=O)NCC3CC3)O[C@H]1CO2`, for which the compound was called inactive. For the compound `CCCCc1cc(=O)oc2cc(C)cc(OC(C)C(=O)O)c12` (centres undefined), the compound was classed as inactive.

Take `CCC(=O)N1[C@H](CO)[C@@H](c2ccccc2)[C@@H]1CN(CC)C(=O)c1cccc(F)c1`: the call was inactive. In the case of `CNC(=O)C[C@H]1CC[C@@H]2[C@@H](COc3ccc(NC(=O)C(C)C)cc3C(=O)N2C)O1`, the result was inactive. For `N=c1c2c(-c3ccccc3)c(-c3ccccc3)n(Cc3ccccc3)c2ncn1CCCO`, the result was inactive. With `CCNC(=O)Nc1ccc2c(c1)C(=O)N(C)[C@H]1CC[C@H](CC(=O)Nc3cccc(F)c3)O[C@@H]1CO2`, the compound was classed as inactive. As to `COC(=O)C[C@H]1CC[C@H]2[C@H](COc3ccc(NC(=O)NC(C)C)cc3C(=O)N2C)O1`, the result was inactive. With `CN1C(=O)c2cc(NC(=O)Cc3ccccc3)ccc2OC[C@H]2O[C@@H](CC(=O)NC3CCC3)CC[C@@H]21`, the compound was classed as inactive. In the case of `CCNC(=O)Nc1ccc2c(c1)C(=O)N(C)[C@H]1CC[C@@H](CC(=O)NCCOC)O[C@@H]1CO2`, the outcome was inactive. As to `CN(C)CCNc1ncnc2c1sc1nc(N3CCOCC3)c3c(c12)CC(C)(C)SC3`, the outcome was inactive. Next, `C[C@H](CO)N1C[C@H](C)[C@@H](CN(C)C(=O)C2CCOCC2)Oc2cc(C#Cc3ccncc3)ccc2S1(=O)=O`: “inactive”; `CNC(=O)C[C@@H]1CC[C@@H]2[C@@H](COc3ccc(NC(=O)c4ccccc4F)cc3C(=O)N2C)O1`: “inactive”; `C/C=C/c1ccc([C@@H]2[C@@H](CNC(=O)CC)N(Cc3ccccn3)[C@H]2CO)cc1`: “inactive”. `C[C@H]1CN([C@@H](C)CO)C(=O)c2cc(C#CC3CCCC3)cnc2O[C@H]1CN(C)C(=O)Cc1ccccn1`: the result was inactive. With `CN1C(=O)c2cc(NC(=O)c3cccc(F)c3)ccc2OC[C@@H]2O[C@@H](CC(=O)O)CC[C@H]21`, the call was inactive. As to `Cc1cc(C(=O)Nc2ccc3c(c2)C(=O)N(C)[C@H]2CC[C@H](CC(=O)N[C@H](C)c4ccccc4)O[C@H]2CO3)no1`, the result was inactive.
